# Results: PubChem BioAssay AID588402 (Sanford-Burnham Center for Chemical Genomics, 2011)
# The campaign covered roughly 1,600 compounds. About 1,100 (69%) were called active. So high a share suggests a set chosen from earlier hits. A selection follows. Unmarked numbers belong to inactive results. Cut-off read from the data, not from the text of the source: active = inhibition above about 50%; inactive = the rest.
# Target: Phospholipase A2 (Homo sapiens) (UniProt P04054)
# Experiment: PLA2 enzyme inhibition, counter-screen for ATG4B inhibitor project, biochemical, single concentration, uHTS hits (AID 588402)
# Settings: purified PLA2, NBD-C6-HPC fluorescence, 45 min; at 8.33 µM; stronger effect = higher value
# Phospholipase A2 (Homo sapiens), sequence (P04054 whole entry, looked up): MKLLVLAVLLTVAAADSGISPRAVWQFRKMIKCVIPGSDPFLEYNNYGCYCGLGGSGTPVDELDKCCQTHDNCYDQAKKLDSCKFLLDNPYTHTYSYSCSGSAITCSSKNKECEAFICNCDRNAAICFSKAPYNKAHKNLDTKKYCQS
row,Structure (SMILES),inhibition
1,O=C1N=C(N2CCc3ccccc3C2)S/C1=C\c1ccc(O)cc1,23.3%
2,NC(=O)Cc1ccc2c(c1)[nH]c1ccccc12,51% (active)
3,O=C(Nc1cccc(F)c1)NC1CCCc2ccccc21 (stereo not drawn),71.2% (active)
4,O=C(O)CCn1cc(/C=C/C(=O)c2ccc(Cl)cc2)c(-c2cccc(Br)c2)n1,43.2%
5,COc1cccc(/C=N/Nc2ccc(S(=O)(=O)Nc3ccccc3C(=O)O)cc2[N+](=O)[O-])c1O,56.1% (active)
6,CC1CCN(C(=O)c2ccc(CSc3ccc(Cl)cc3)cc2)CC1,58.1% (active)
7,CCCc1[nH]nc2c1C(c1ccc(OC(=O)c3ccco3)cc1)C(C#N)=C(N)O2 (stereo not drawn),67.4% (active)
8,CCOc1ccc2c(c1)C(c1ccc(C)cc1)=NNC(c1ccc(C)cc1)=N2,74.7% (active)
9,COc1ccc(/C=C2\CCc3ccccc3C2=O)c(OC)c1OC,23.1%
10,CC(C)(C)c1ccc(OC2=CS(=O)(=O)c3ccccc32)cc1,55.9% (active)
11,O=C1C(=O)N(CC2COc3ccccc3O2)c2ccccc21 (stereo not drawn),78.5% (active)
12,Cc1ccc(S(=O)(=O)N(CC(=O)Nc2cccc([N+](=O)[O-])c2)Cc2ccc(Cl)cc2)cc1,80.7% (active)
13,O=C(N/N=C/c1coc2ccccc2c1=O)c1cc2ccccc2o1,55.8% (active)
14,Cc1ccc(C2=Nc3c(ccc4ccccc34)C(c3ccncc3)=NN2)cc1,68.7% (active)
15,COc1ccc(/C=C2/SC(=O)N(CCCCCC(=O)Nc3ccccc3C(=O)O)C2=S)cc1,24.3%
16,COc1ccc2c(c1)CCc1c(C(=O)N3CCc4ccccc4C3)noc1-2,47.9%
17,CC(C)c1nc(SCC(=O)Nc2cccc(C(=O)O)c2)c2c3c(sc2n1)CCCC3,70.6% (active)
18,COc1cccc(NC(=O)NCc2ccc(F)cc2)c1,52.3% (active)
19,CC(=O)Nc1ccc(C(=O)Nc2nc(-c3cc(C)n(Cc4ccccc4)c3C)cs2)cc1,38.2%
20,CCc1ccccc1NC(=O)/C(=C/c1ccccc1)c1ccccc1,61.7% (active)
21,CCOC(=O)C(C)Sc1nc2ccccc2c(=O)n1CC1CCCCC1 (stereo not drawn),44.5%
22,O=C(Nc1nnc(SCc2ccccc2Cl)s1)c1cccc([N+](=O)[O-])c1,57.6% (active)
23,S=C(NCCc1ccccc1)NCc1ccccc1Cl,54.4% (active)
24,COc1ccc(Br)cc1C(=O)NC(=S)Nc1cc(-c2nc3ccccc3[nH]2)ccc1C,74.1% (active)

row,Structure (SMILES),inhibition
1,Cc1nc2ccccc2c(-c2ccccc2)c1C(=O)c1ccccc1,81.3% (active)
2,Cc1cccc(C2c3[nH]c4ccccc4c3CCN2C(=O)c2cc(-c3cccn3C)n[nH]2)n1 (stereo not drawn),75.6% (active)
3,Cc1cccc(C)c1N1C(=O)CN(Cc2ccccc2)C1=S,90.3% (active)
4,Cc1ccc(NC(=O)CC2S/C(=N/N=C3\CCCc4ccccc43)NC2=O)cc1 (stereo not drawn),60% (active)
5,Cc1c(Cl)c([N+](=O)[O-])nn1CCCC(=O)Nc1cc(Cl)ccc1Cl,69.4% (active)
6,CCc1nc(N2CCN(C(C)=O)CC2)c2c3c(sc2n1)CCCC3,52.4% (active)
7,Oc1c(Cl)cc(Cl)c(Cl)c1Cc1c(O)c(Cl)cc(Cl)c1Cl,82.7% (active)
8,COC(=O)c1c(NC(=O)C2CC(C)=C(C)CC2C(=O)O)sc2c1CCCCC2 (stereo not drawn),68% (active)
9,CN(C)Cc1ccc(F)cc1Sc1cc(Cl)ccc1Cl,42.7%
10,COc1ccc(/C=C2/CCCc3ccccc3C2=O)cc1,53.3% (active)
11,COc1cccc(CNc2nc(C(F)(F)F)nc3ccccc23)c1,63.6% (active)
12,O=C(COC(=O)c1cc2c(s1)CCCC2)NCc1ccccc1Cl,59.3% (active)
13,COc1ccc(C)cc1S(=O)(=O)N(CC(=O)Nc1cccc([N+](=O)[O-])c1)c1ccc(C)cc1,86.6% (active)
14,COc1cccc(Cn2cc(/C=N/NC(=O)c3cc(O)cc(O)c3)c3ccccc32)c1,76.6% (active)
15,CC(C)c1ccc2c(c1)c(SC(C)(C)C)c(CC(C)(C)C(=O)O)n2Cc1ccc(Cl)cc1,57.7% (active)
16,FC(F)(F)Oc1ccc(NC(=S)NCc2ccccc2)cc1,47.2%
17,Cc1ccc(CNC(=O)c2ccccc2CCc2ccccc2)cc1,45.9%
18,COc1ccc(NC(=O)COc2ccc(C(=O)c3ccc(F)cc3)cc2)cc1S(N)(=O)=O,-4.37%
19,Cc1ccc(Nc2cc(=O)n(C3CCCCC3)c(=O)[nH]2)cc1C,2.78%
20,CC1(OC(=O)C2CCCC2)C(=O)C=C2C=C(c3ccc(C#N)cc3)OC=C2C1=O (stereo not drawn),66.5% (active)
21,COc1cnc(-c2ccccn2)nc1Oc1ccc(C(C)(C)C)cc1,67.2% (active)
22,Cc1ccc(-n2c(SCC(=O)N/N=C/C=C/c3ccccc3[N+](=O)[O-])nc3ccccc3c2=O)cc1,40.7%
23,CCc1ccc2c(c1)C(c1ccc([N+](=O)[O-])cc1)=NNC(c1ccccc1)=N2,24.1%
24,O=C(COC(=O)/C(=C/c1cccs1)c1cccs1)NCc1ccccc1Cl,68.2% (active)
